From PubChem BioAssay
D1 potentiator = potentiators of human D1 dopamine receptor; potentiation, % at 10 µM; hit rate 0.036% among 360,000; HEK293 TREx D1 cells, calcium flux, dopamine EC20 potentiation; AID 504651; P21728; in the data active = potentiation above about 30%; also: 0% is about no effect
Target sequence (P21728 whole entry, looked up): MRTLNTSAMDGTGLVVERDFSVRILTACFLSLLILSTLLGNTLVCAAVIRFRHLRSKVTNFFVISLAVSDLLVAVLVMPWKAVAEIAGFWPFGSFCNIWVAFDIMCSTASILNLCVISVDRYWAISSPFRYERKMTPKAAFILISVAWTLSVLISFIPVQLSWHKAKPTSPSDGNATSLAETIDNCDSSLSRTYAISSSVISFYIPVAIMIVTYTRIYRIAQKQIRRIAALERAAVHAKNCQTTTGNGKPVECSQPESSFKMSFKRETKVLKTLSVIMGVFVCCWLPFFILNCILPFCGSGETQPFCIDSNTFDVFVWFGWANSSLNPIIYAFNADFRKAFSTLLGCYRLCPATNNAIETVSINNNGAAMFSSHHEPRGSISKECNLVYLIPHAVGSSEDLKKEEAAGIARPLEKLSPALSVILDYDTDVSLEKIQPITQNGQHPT
DRD3 antagonist = D3 dopamine receptor (human) antagonism. P35462. D3R cells, DiscoveRx beta-arrestin luminescence, antagonist mode; stronger effect = lower value. max response, negative = inhibition, %. hit rate 2.5% among 360,000; in the data active = max response below about -50%; inconclusive = no clear call, values can overlap the other calls; also: % is scaled to controls: 0 for no effect and ±100 for the full control effect
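Cells expressing the human receptor were seeded at 1500 cells/well, incubated overnight at 37 degrees C in 5% CO2, then exposed to library compounds with dopamine controls for 90 minutes at 37 degrees C before luminescent detection.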
D1 antagonist = blocks dopamine activation of the human D1 receptor. HEK293 TREx D1 cells, calcium flux, dopamine EC80; stronger effect = lower value. activity change, negative = inhibition, % at 10 µM. hit rate 3.2% among 360,000. AID 504652; in the data active = activity change below about -30%; also: % is scaled to controls: 0 for no effect and ±100 for the full control effect
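Cells carrying a force-coupled, tetracycline-inducible human D1 receptor report calcium flux. Each well gets a 10 s baseline, compound with 180 s monitoring, then an EC80 dopamine stimulus with a second 180 s kinetic read.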
D1 ag = activates the human D1 dopamine receptor; P21728; HEK293 T-REx D1 cells, calcium flux, agonist mode; activation, % at 2 µM; hit rate 1% among 360,000; AID 504660; in the data active = activation above about 30%; also: 0% is about no effect
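Agonism was scored from calcium flux recorded over 180 s (1 read/s) after pintool compound addition, following a 10-cycle baseline. Cells were inducible force-coupled HEK293 TREx D1, plated overnight at 30 C and loaded with no-wash calcium dye.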
DRD3 agonist = activates the human D3 dopamine receptor; P35462; D3R DiscoveRx beta-arrestin cells, luminescence, 90 min; max activation, %; hit rate 0.58% among 410,000; AID 652048; in the data active = max activation above about 30%; also: 0% is about no effect
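Agonist-mode cell screen: cells plated at 1500/well and incubated overnight at 37 °C, then exposed to library compounds for 90 min at 37 °C. Detection reagent was added for 30–60 min at room temperature, and luminescence was read.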
Active calls of the source: *; ? = inconclusive; / = not tested or not shown; ! = a repeat was not active. The list is not random: actives were taken first. Their share in the collection is about 6.1%.

SMILES	D1 potentiator	DRD3 antagonist	D1 antagonist	D1 ag	DRD3 agonist
O=C(NCc1cc(C(F)(F)F)ccc1Cl)c1cccc2c1C(=O)c1ccc(N3CCC(Cc4ccccc4)CC3)cc1S2(=O)=O	/	5	/	/	47*
CCCCn1c(=O)c2oc3ccccc3c2n(Cc2ccc(C)cc2)c1=O	-2	/	-9	1	-22
CCOCCCNC(=O)C(NC(=O)Cc1cccs1)c1ccc(C)cc1 (stereo unspecified)	-3	-25	-44*	1	-2
COc1cc2sc3cc(NCc4ccc5c(c4)OCO5)ccc3c(=O)c2cc1OC	/	66	/	/	41*
Cc1ccccc1N1CCN(CCN2C(=O)CC(=C3c4ccccc4-c4ccccc43)C2=O)CC1	/	-65*	/	/	-5
CCOC(=O)CN(C(=O)CSc1nnc(CNc2ccc(F)cc2)o1)c1ccccc1	0	-80*	-7	1	-3
CCOC(=O)CS(=O)(=O)c1nc(-c2ccccc2)cc(C(F)(F)F)n1	-4	-69*	-11	1	-28
Cc1cccc(C)c1NC(=O)Cn1nnc(C(=O)Nc2ccc(F)cc2F)c1N	-3	-14	13	5	-3
COc1ccccc1CNC(=O)CCNS(=O)(=O)c1ccc2c(c1)oc(=O)n2C	-7	13	-36*!	1	1
Cc1ccccc1C(=O)Oc1c(Sc2ccccc2)c(C)nn1C(C)(C)C	1	/	13	-1	-18
O=[N+]([O-])c1cc(C(F)(F)F)ccc1Oc1cccnc1[N+](=O)[O-]	-9	10	-81*	0	-2
CC(C)C(=O)Nc1nnc(S(=O)(=O)N2CCCCCC2)s1	-1	0	-32*!	0	-4
C/C(=N\N=C1\NC(=O)CC(C(=O)O)S1)c1cccs1 (stereo unspecified)	/	-10	/	/	3
Cc1nn2c(=O)cc(COC(=O)COc3ccccc3C)nc2s1	-6	/	-8	4	1
O=C(c1ccc(Br)o1)N1CCN(Cc2ccc3c(c2)OCO3)CC1	3	-81*	1	1	-4
C=CCOC(=O)C(=O)/C=C/c1c(C)n(C)n(-c2ccccc2)c1=O	1	0	-40*	-4	-17
COC(=O)c1cc2c(ccn2-c2ccc(F)cc2)n1Cc1ccc(OC)cc1	-2	-13	35	10	-5
CC(=O)c1ccc(N2CCN(C(=O)c3nn(Cc4ccccc4)c(=O)c4ccccc34)CC2)cc1	-7	0	-45*	3	14
CCc1ccc2occ(CC(=O)Nc3ccccc3C(F)(F)F)c2c1	-2	/	10	22	-10
CC1=CC(=O)C(Sc2ccc(C)cc2)=CC1=O	/	-92*	/	/	-13
C/C(=N\NC(=O)C(C)Oc1ccc([N+](=O)[O-])cc1)c1ccccn1 (stereo unspecified)	-8	-106*	-2	2	-90
C=CCc1ccccc1OCCSc1nc2ccc([N+](=O)[O-])cc2s1	1	22	-13	18	-4
CC(C)(C)n1nnnc1C(c1ccnc2ccccc12)N1CCN(C/C=C/c2ccccc2)CC1 (stereo unspecified)	/	2	/	/	-10
Cc1cc2c(s1)c1cnn(Cc3cc(OC(F)(F)F)ccc3F)c(=O)c1n2C	6	/	-14	3	/
CC(CNC(=O)C1CCN(C(=O)c2cc3sccc3n2C)CC1)c1ccccc1 (stereo unspecified)	-5	/	0	2	6
SMILES	D1 potentiator	DRD3 antagonist	D1 antagonist	D1 ag	DRD3 agonist
CN(C)c1ccc(NC(=O)Cn2cc(S(=O)(=O)Cc3ccccc3Cl)c3ccccc32)cc1	2	/	-3	0	2
COC(=O)Cc1c(C)c2ccc(O)c(CN3CCCC(C)C3)c2oc1=O (stereo unspecified)	-4	-54*	3	0	-8
Cc1csc2nc(-c3ccc(NS(=O)(=O)c4cc(F)ccc4F)cc3)cn12	0	/	4	1	7
O=C(CN1CCN(Cc2ccccc2)CC1)Nc1cccc(C(F)(F)F)c1	-1	-14	/	0	-27
COc1cc(-c2c(-c3ccsc3)sc3ccccc23)cc(OC)c1OC	-1	38	/	-2	12
Cc1ccc(NC(=S)NCc2ccccc2)c(C)c1	2	-8	-26	7	-9
CN(CCOc1ccccc1)CC(O)COc1ccccc1 (stereo unspecified)	/	-74*	-29	13	-11
COc1ccc(NC(=O)CN2CCN(Cc3ccccc3)S2(=O)=O)c(OC)c1	-1	/	5	0	2
O=C(Cn1c(=O)nc(-c2ccccc2)c2cc(Cl)ccc21)Nc1ccc(F)c(Cl)c1	2	/	1	0	5
Cc1cccc(NC(=O)Cc2ccc(-c3ccccc3)cc2)n1	-5	15	12	21	8
C=CC(=O)Nc1cc2c(Nc3ccc(F)c(Cl)c3)ncnc2cc1OCCCN1CCOCC1	/	/	/	/	-17
NC1=NC2(CCN(Cc3ccccc3)CC2)n2c(nc3ccccc32)N1	-10	-75*	-43*	1	-9
Cn1c(COc2ccc(Br)cc2)nnc1SC1CCc2ccccc2C1=O (stereo unspecified)	-4	-57*	-3	6	-3
CCOC(=O)C(CC)N1CCN(Cc2ccc(F)cc2)C(=O)C1=O (stereo unspecified)	-1	/	-20	2	5
O=C(CSc1nnc(Cn2c(=O)sc3ccccc32)n1-c1ccccc1)N1CCOCC1	-3	-9	-6	7	12
Cc1nn(Cc2ccccc2)c(C)c1NC(=O)c1cc(-c2cccs2)on1	-5	?	49	10	5
CCOC(=O)CC(NC(=O)Cn1nnc(-c2ccc(C(F)(F)F)cc2)n1)c1ccc(OC)cc1 (stereo unspecified)	2	/	-16	17	7
O=C(O)CCCN1C(=O)/C(=C\c2ccc(-c3nc4ccccc4s3)o2)SC1=S	6	?	80	35*	-10
Cc1cccc(OCC(=O)N/N=C/c2cccn2C)c1	-3	-6	-6	2	-2
COc1ccc(Cl)cc1NC(=O)c1cn(C2CCCC2)c(=O)c2c1c1ccccc1n2C	1	/	4	2	-6
CC(=C/c1ccccc1)/C=N/n1c(-c2ccco2)n[nH]c1=S	4	-23	1	17	-4
COc1ccc(CCNc2oc(/C=C/c3ccc(OC)c(OC)c3)nc2C#N)cc1	-2	/	2	-2	-37
O=C(CN1CCCC1)N1c2ccccc2Sc2ccc(Cl)cc21	1	-11	5	3	1
COc1ccccc1-c1cnnc(N/N=C/c2ccc(-c3cccc(Br)c3)o2)n1	-6	19	17	-2	57*
COc1ccccc1NC(=O)C(C)Sc1nnc2ccc3ccccc3n12 (stereo unspecified)	0	/	0	-1	8
O=C(c1ccc(Br)cc1)N1CCN(Cc2ccccc2)CC1	-30	?	-57*	1	-4
COc1ccc(S(=O)(=O)N2CCN(C3CC4CCC3C4)CC2)cc1 (stereo unspecified)	-11	-16	-1	3	-19
